Hits are enriched below; roughly 7.3% of the tested compounds scored in any of these assays.
NPC1 prom act = activates the NPC1 promoter; Huh7 NPC1 promoter luciferase reporter, 24 h; Potency, µM (titrated, usually from 9.22 µM), without a hit: at the top dose activation, hits mostly activators; 2.4% of 320,000 active; also: % of control where 0% means no effect; nearly all actives have a fitted effect of over 60% in size
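NPC1 promoter–luciferase Huh7 cells; 24 h compound; luminescence.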
Rab9 prom act = activators of Rab9 promoter. Huh7 Rab9 promoter-luciferase reporter, luminescence, 24 h. 2.8% of 320,000 active. AID 485297. Potency, µM (titrated, usually from 9.22 µM), for inactives: top-dose activation, negative = inhibition, usual class: activators; also: % of control where 0% means no effect; nearly all actives have a fitted effect of over 60% in size
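Steps: seed 1500 Huh7 Rab9-luc cells per well, rest 2 h at 37 °C; add compound in DMSO; incubate 24 h; add luciferase reagent, 10 min ambient; read luminescence.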
SMN2 splice up = SMN2 splice variant enhancement; Potency, µM (top dose mostly 46.1 µM), for inactives: top-dose activity change, positive = activation, actives largely listed as activators; HEK293 SMN2-luciferase splicing reporter, luminescence, 30-36 h; 2.8% of 210,000 active; also: % of control where 0% means no effect; nearly all actives have a fitted effect of over 55% in size
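qHTS luciferase splicing reporter: luminescence rises when SMN2 exon 7 is included in transfected HEK293 cells. Compound exposure lasted 30-36 h at 37C, with 4.5 mM final sodium butyrate as control, followed by a ONE-Glo read.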
ELG1 genotoxic = induces genotoxicity in HEK293T cells with luciferase-tagged ELG1. HEK293T ELG1-luciferase reporter, luminescence, 16 h. Potency, µM (highest dose often 46 µM), for the others: top-dose activity change, positive = activation, actives largely listed as activators. 1.3% of 330,000 active. AID 504466; also: % of control where 0% means no effect; nearly all actives have a fitted effect of over 60% in size
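16 hr compound incubation (37 °C, 5% CO2) of HEK293T cells carrying luciferase-tagged ELG1; luciferase then measured by ONE-Glo luminescence after 30 min at RT.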
FLuc modulator = counter-screen for miR-21 project: firefly luciferase inhibitors or activators. purified FLuc, Km substrates, luminescence inhibition. AID 588342. P08659. Potency, µM (highest dose often 57.5 µM), without a hit: at the top dose activity change, negative = inhibition, hits mostly inhibitors. 6.9% of 360,000 active;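 also: plate controls were vehicle for no effect and reference inhibitor for full effect; nearly all actives have a fitted effect of over 55% in size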
Target sequence (P08659 whole entry, looked up): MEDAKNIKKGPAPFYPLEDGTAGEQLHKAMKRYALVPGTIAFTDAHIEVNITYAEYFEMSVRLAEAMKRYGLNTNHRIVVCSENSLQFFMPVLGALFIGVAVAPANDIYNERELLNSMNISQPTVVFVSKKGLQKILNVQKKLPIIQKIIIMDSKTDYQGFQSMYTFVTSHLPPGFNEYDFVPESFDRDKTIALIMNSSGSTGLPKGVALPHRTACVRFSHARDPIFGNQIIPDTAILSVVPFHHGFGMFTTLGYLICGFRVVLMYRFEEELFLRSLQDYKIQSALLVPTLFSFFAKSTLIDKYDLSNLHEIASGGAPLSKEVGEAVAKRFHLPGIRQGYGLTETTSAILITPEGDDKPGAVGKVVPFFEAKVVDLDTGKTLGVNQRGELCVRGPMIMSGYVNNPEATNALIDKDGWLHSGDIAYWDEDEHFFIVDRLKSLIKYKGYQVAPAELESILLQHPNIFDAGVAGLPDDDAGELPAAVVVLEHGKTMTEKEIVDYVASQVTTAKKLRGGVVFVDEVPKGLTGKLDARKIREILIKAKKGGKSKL
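Purified P. pyralis luciferase (10nM final) with 10uM D-luciferin and 10uM ATP (Km levels) in 50mM Tris acetate pH 7.5, 10mM Mg acetate, 0.01% Tween-20, 0.05% BSA; qHTS 6-point titration, ~60 µM downward; luminescence read.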
p53 reactivation = restores transcriptional activity of mutant p53. H1299 p53-A138V BP100-luciferase reporter, luminescence, 24 h. Potency, µM (highest dose often 92.2 µM), inactives show at the highest dose activity change, positive = activation, hits mostly activators. 0.063% of 320,000 active. AID 504706; also: % of control where 0% means no effect; nearly all actives have a fitted effect of over 45% in size
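H1299 (p53-null), stable ts p53-A138V + BP100-Luc; 1000 cells/well, Opti-MEM/10% FBS; cpd 4 pt, 1:5; 24 h, 37 deg C, 5% CO2; detection reagent 10 min RT; luminescence.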
* hit, by the source's call; ? = inconclusive; nt = not tested or not shown; [ ] = another dose, or the depositor's remark. Calls follow the shape of the dose curve; as a rule, active = well fitted curve in the direction sought with a large enough effect; inconclusive = small, poorly fitted or top-dose-only effect, or another doubt; inactive = no such curve, though single readings can be large; an effect the other way counts as inactive or inconclusive. Potency is read from the fitted curve at half-maximal effect.

SMILES	NPC1 prom act	Rab9 prom act	SMN2 splice up	ELG1 genotoxic	FLuc modulator	p53 reactivation
COc1cccc(N(C(=O)c2nc3nccc(C)n3n2)c2nc3ccccc3s2)c1	?	2µM*	10µM*	?	10.7µM*	?
O=C(Nc1ccc(N2CCOCC2)cc1)Nc1ccc2nc(-c3ccco3)c(-c3ccco3)nc2c1	-3.2%	-8.2%	-17.6%	-6.5%	-6.4%	20.0%
C/C(=N\Nc1nc(-c2ccccc2)cs1)c1cccs1	3.55µM*	2µM*	2.82µM*	?	0.849µM*	?
Cc1ccc(S(=O)(=O)Nc2ccc3c(c2)n(C)c(=O)n3C)cc1	-3.6%	6.6%	nt	?	3.4%	-13.4%
CC(C)CNC(=O)C1=CC(c2ccc3c(c2)OCO3)=NS(=O)(=O)N1C	nt	nt	nt	nt	0.9%	nt
O=C(NCc1ccco1)/C(=C\c1cccnc1)NC(=O)c1ccccc1F	-5.8%	-9.7%	5.3%	-0.3%	10.3%	-0.1%
COc1ccc(-c2cc(C(=O)NC3CCCCC3)no2)cc1OC	0.4%	6.3%	nt	2.9%	1.2%	-1.4%
CCOc1ccc(C(=O)NCC(=O)OCC(=O)Nc2nnc(-c3ccccc3)o2)cc1	1.4%	3.0%	nt	3.4%	13.5µM*	11.4%
O=C(Nc1ccc(N2CCOCC2)cc1)c1ccc2ncsc2c1	nt	nt	nt	19.0%	nt	16.4%
Cc1cc(NCCOCCO)n2ncc(-c3ccc(Cl)cc3)c2n1	1.26µM*	0.891µM*	10µM*	?	1.35µM*	39.8µM*
O=C(OC1CCc2ccccc2C1=O)c1ccccc1O (centres undefined)	-3.7%	-5.2%	4.9%	-32.1%	12µM*	-24.5%
COC(=O)c1cccc(NC(=O)Nc2ccccc2OC)c1	16.2%	?	nt	?	12µM*	5.3%
Cc1nc(NC(=O)CSc2nnnn2C)sc1C	?	?	11.2µM*	?	?	?
O=C(Nc1ccc(C(F)(F)F)cc1)c1ccc2ncsc2c1	3.55µM*	3.55µM*	nt	?	13.5µM*	9.3%
COc1cccc(Cn2c(SCC(=O)N(C)c3ccccc3)nc3ccccc32)c1	nt	nt	nt	nt	-13.9%	nt
NC1C(O)OC(CO)[C@@H](O)[C@@H]1O[C@H]1O[C@@H](C(=O)O)C(O)C(O)C1O (some centres undefined)	nt	nt	-0.5%	nt	nt	nt
CCc1c(-c2ccccc2)nc2ccccc2c1C(=O)NCCc1ccccc1	nt	nt	nt	nt	-13.8%	nt
COc1ccc(/C=C2\N=C3CCCCCN3C2=O)cc1	-1.1%	-2.3%	?	?	15.1µM*	1.5%
COc1ccc(CCNC(=O)Cn2nnc(C(=O)Nc3ccc(Br)cc3)c2N)cc1OC	-1.2%	-6.7%	nt	-3.0%	9.53µM*	12.4%
O=C(Nc1cccnc1Cl)c1cc(-c2ccc(O)cc2)on1	-3.3%	24.6%	nt	?	?	21.8%
O=C(O)/C(=C\c1cn(-c2ccccc2)nc1-c1cccnc1)NC(=O)c1ccccc1	0.3%	-5.9%	nt	-0.8%	-1.5%	-1.5%
CC(CNC(=O)c1ccc2nc(CCc3ccccc3)oc2c1)c1ccccc1 (centres undefined)	nt	nt	nt	nt	-5.7%	nt
COc1ccccc1NC(=O)C(Cc1ccccc1)NS(=O)(=O)c1ccc2c(c1)CCN2C(C)=O (centres undefined)	nt	nt	4.7%	nt	-9.7%	nt
COc1ccccc1C(=O)Nc1ccc(C(=O)O)cc1	0.4%	-0.9%	9.1%	3.3%	-12.7%	-5.5%
O=C(O)c1cc(N/N=C2/CC(c3ccccc3)Oc3ccccc32)ccc1Cl (centres undefined)	-0.9%	5.4%	-2.9%[1.84 µM]	9.8%	26.9µM*	?
SMILES	NPC1 prom act	Rab9 prom act	SMN2 splice up	ELG1 genotoxic	FLuc modulator	p53 reactivation
Cc1ccc(CC(=O)c2ccc(Cl)cc2)cc1	?	?	nt	?	4.78µM*	12.2%
CCCCN(Cc1cc2ccccc2[nH]c1=O)C(=O)c1cccc(Cl)c1	nt	nt	-2.7%	nt	3.6%	nt
COC(=O)c1cccc(NC(=O)c2cc3ccccc3o2)c1	0.708µM*	0.708µM*	nt	15.9%	2.13µM*	nt
Cc1ccc(S(=O)(=O)NN)c(C)c1N1CCCC1=O	9.8%	1.7%	nt	-4.7%	-0.5%	-1.4%
Cc1nc(SCC(=O)c2ccccc2)c(C#N)c(-c2ccco2)c1C(=O)NCc1ccco1	-7.1%	0.7%	-31.2%	-0.6%	-6.1%	6.8%
COC(=O)C(C)Oc1ccc(-c2nccc(-c3cccs3)n2)cc1 (centres undefined)	18.1%	24.0%	?	10.7%	16.9µM*	29.7%
Cc1ccc(NC(=O)N2CCc3ccccc3C2)cc1	2.82µM*	3.55µM*	11.2µM*	8.2µM*	12µM*	19.5%
CSCCC(NC(=O)c1ccco1)C(=O)NCC(c1ccccc1)N(C)C (centres undefined)	0.2%	-1.8%	nt	1.6%	-8.7%	7.7%
Cc1[nH]n(-c2ccccc2)c(=O)c1N=Nc1ccccc1O	-29.6%	-41.8%	nt	9.7%	8.49µM*	18.9%
Cc1nnc(N2CCC(C(=O)NCCC(C)C)CC2)c2nn(-c3ccc(Cl)cc3)c(C)c12	nt	nt	nt	nt	4.2%	nt
CCOC(=O)N1CCc2c(sc(NCc3cccc(F)c3)c2C(=O)Nc2ccc(OC)cc2OC)C1	nt	nt	nt	nt	15.1µM*	nt
CC(=O)c1ccc(Nc2cc(C)nc3ccccc23)cc1	-31.1%	-4.1%	nt	-2.1%	-0.6%	10.5%
Cc1ccc(-c2nc3cc(Cl)ccc3o2)cc1	16.8%	15.6%	?	?	0.338µM*	?
CCCn1c(N)c(C(=O)CSc2nc3ccccc3s2)c(=O)[nH]c1=O	8.7%	15.7%	12.6µM*	-12.3%	-3.2%	9.5%
Cc1ccc(-c2ccc(/C=N/NC(=O)c3ccccc3O)o2)cc1	9.7%	13.4%	nt	-8.1%	?	2.4%
COc1ccc(-c2ccc3ccccc3n2)cc1OC	2.24µM*	2µM*	14.1µM*	4.11µM*	10.7µM*	19.1%
CNC(=O)C(=O)NCCc1ccc(Cl)cc1	-1.6%	3.3%	-5.8%	2.1%	2.7%	4.3%
COc1ccc(OC)c(Nc2cc(C(=O)NCc3ccccc3)c3ccccc3n2)c1	nt	nt	2.4%	nt	-7.5%	nt
c1ccc2c(C3=NNC(=NC4CCCCC4)SC3)c[nH]c2c1	-1.3%	15.3%	20µM*	0.4%	?	25.3%
COC(=O)/C(=C\c1ccc(O)cc1)c1nc2ccccc2[nH]1	-1.0%	8.0%	-9.4%	15.8%	?	2.1%
COc1cc(-c2nc(-c3cccc(C)c3)no2)cc(OC)c1OC	7.9%	5.2%	28.8%	0.7%	?	6.6%
Cc1ccc(-n2c(=O)c3sc4ccccc4c3n(C)c2=O)cc1F	nt	nt	-6.4%	nt	-0.9%	nt

Screening data (PubChem)
